Here are results for 14 compounds from the supplement of paper PMC6522484.

In experiment [1] the test system is DLD1. In words: cell viability (CellTiter-Glo) relative to plate median (fraction of plate median); higher = more viable cells. The settings on record: 5 µM; treatment time 24 h; reporter: 7TFP. In outline: (§1)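 Normalisation used webcellHTS2 in additive mode without log transformation, scaling each well's luminescence to the plate median. The luminescence was firefly luciferase or CellTiterGlo, read on a Tecan F500 from parallel plates of colorectal cancer cells stably transduced with lentiviral TCF/Wnt firefly luciferase reporters. Those cells had been given library compounds at a final 5 µM for 24 h, and two independent replicates were averaged.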
In general terms: ATP-based viability assays read luminescence as a measure of living cells.

Experiment [2] deals with HCT116. The experiment is described as above. The settings on record: 5 µM; treatment time 24 h; reporter: TCF4/Wnt. In outline: as §1
The test system of experiment [3] is SW480. The experiment is described as above. The settings on record: 5 µM; treatment time 24 h; reporter: 7TFP. In outline:
as §1

Experiment [4] concerns DLD1. Put plainly: TCF/Wnt firefly luciferase reporter signal relative to plate median (fraction of plate median); higher = higher Wnt reporter signal. The settings on record: 5 µM; treatment time 24 h; reporter: 7TFP. In outline:
as §1

Experiment [5] relates to SW480. Described as above. As to conditions: 5 µM; treatment time 24 h; reporter: 7TFP. The procedure, abridged: as §1

± gives the standard deviation of the averaged measurements.

As to `OC[C@@H](O)[C@@H](O[C@@H]1O[C@H](CO)[C@@H](O)[C@H](O)[C@H]1O)[C@H](O)[C@@H](O)CO`, the cell viability came out at 0.959 ± 0.058 in experiment [1], 1.01 ± 0.058 in experiment [2] and 1.01 ± 0.03 in experiment [3]. Besides, the “TCF/Wnt firefly luciferase reporter signal” value in experiment [4] worked out at 1.08 ± 0.12; in experiment [5], 1.11 ± 0.014.
On to `CCCc1cc(OC)c2c(c1)OCO2`, for which the cell viability in experiment [1] was 0.961 ± 0.11; in experiment [2], 0.939 ± 0.014; in experiment [3], 0.976 ± 0.049. The entries for the “TCF/Wnt firefly luciferase reporter signal” value in experiment [4] and in experiment [5] were 0.958 ± 0.034 and 0.964 ± 0.065, respectively.
For `O=c1c(-c2ccc(O)cc2)coc2cc(O)cc(O)c12` [Genistein (Biofocus)], the cell viability in experiment [1] worked out at 1.05 ± 0.078; in experiment [2], 1.04 ± 0.09; in experiment [3], 1.08 ± 0.099. Further, the “TCF/Wnt firefly luciferase reporter signal” value worked out at 1.21 ± 0.15 in experiment [4] and 1.06 ± 0.021 in experiment [5].
On to `COc1c(Cl)ccc(Cl)c1C(=O)O`, for which the cell viability in experiment [1] came to 1.01 ± 0.039; in experiment [2], 1.11 ± 0.16; in experiment [3] it was 0.99 ± 0.057. For the same compound, the “TCF/Wnt firefly luciferase reporter signal” value in experiment [4] came to 1 ± 0.15; in experiment [5], 0.874 ± 0.0057.
With `C[C@H]1[C@H](C)CC[C@]2(C(=O)O)CC[C@]3(C)C(=CC[C@@H]4[C@@]5(C)C[C@@H](O)[C@H](O)[C@@](C)(CO)[C@@H]5[C@H](O)C[C@]43C)[C@H]12`, the results for the cell viability in experiment [1], in experiment [2] and in experiment [3] were 1.01 ± 0.048, 1.09 ± 0.099 and 0.985 ± 0.0085, respectively. Also, the “TCF/Wnt firefly luciferase reporter signal” value in experiment [4] was 0.919 ± 0.05; in experiment [5] it was 1.045 ± 0.0071.
Take `CN(C)CCOC(c1ccccc1)c1ccccc1.Cn1c(=O)c2[nH]c(Cl)nc2n(C)c1=O`: the cell viability in experiment [1] turned out to be 0.909 ± 0.025; in experiment [2], 1.04 ± 0.1; in experiment [3] it was 0.927 ± 0.022. Besides, the results for the “TCF/Wnt firefly luciferase reporter signal” value in experiment [4] and in experiment [5] were 1.14 ± 0.13 and 1.12 ± 0.021, respectively.
With `CC(=O)CC(=O)CCC(=O)O`, the values for the cell viability in experiment [1], in experiment [2] and in experiment [3] were 1.02 ± 0.11, 0.996 ± 0.12 and 0.935 ± 0.033, respectively. The “TCF/Wnt firefly luciferase reporter signal” value in experiment [4] turned out to be 0.844 ± 0.13; in experiment [5], 0.939 ± 0.02.
`CCOC(=O)c1ncn2c1CN(C)C(=O)c1cc(F)ccc1-2`: the cell viability in experiment [1] turned out to be 0.944 ± 0.045; in experiment [2], 1.03; in experiment [3] it was 0.952 ± 0.025. Besides, the “TCF/Wnt firefly luciferase reporter signal” value stood at 0.996 ± 0.02 in experiment [4] and 0.993 ± 0.0099 in experiment [5].
For `CO[C@H]1C=C[C@@]23c4cc5c(cc4CN(C[C@@H]2O)[C@H]3C1)OCO5`, in that order: 0.864 ± 0.075, 0.847 ± 0.069, 0.862 ± 0.035, 0.857 ± 0.057 and 0.901 ± 0.18.
For the compound `CC(=O)Oc1ccc(O)cc1`, the cell viability in experiment [1] turned out to be 1.03 ± 0.021; in experiment [2], 1.08 ± 0.035; in experiment [3], 1.04 ± 0.014. For the same compound, the “TCF/Wnt firefly luciferase reporter signal” value amounted to 1.07 ± 0.042 in experiment [4] and 1.035 ± 0.0071 in experiment [5].
Consider `C=CC(C1=CC(=O)C(OC)=CC1=O)c1ccccc1` (stereo not given), for which the cell viability in experiment [1] was 0.983 ± 0.0014; in experiment [2], 1.05 ± 0.042; in experiment [3] it was 1.03 ± 0.021. The “TCF/Wnt firefly luciferase reporter signal” value in experiment [4] was 0.985 ± 0.079; in experiment [5] it was 1.01 ± 0.054.
With `Clc1ccc(C(Cn2ccnc2)OCc2ccsc2Cl)c(Cl)c1` (stereo not given), the cell viability in experiment [1] is 0.966 ± 0.077; in experiment [2], 0.98 ± 0.085; in experiment [3] it was 1.005 ± 0.0071. Further, the “TCF/Wnt firefly luciferase reporter signal” value in experiment [4] came to 0.923 ± 0.14; in experiment [5] it was 0.894 ± 0.023.
For `CC[C@H](C)[C@H](N)C1=N[C@H](C(=O)N[C@@H](CC(C)C)C(=O)N[C@H](CCC(=O)O)C(=O)N[C@H](C(=O)N[C@H]2CCCCNC(=O)[C@H](CC(N)=O)NC(=O)[C@@H](CC(=O)O)NC(=O)[C@H](Cc3cnc[nH]3)NC(=O)[C@@H](Cc3ccccc3)NC(=O)[C@H]([C@@H](C)CC)NC(=O)[C@@H](CCCN)NC2=O)[C@@H](C)CC)CS1`, in that order: 1.05 ± 0.05, 1.03 ± 0.021, 0.992 ± 0.04, 1.03 ± 0.042 and 1.03 ± 0.021.
For the compound `c1ccc2c(c1)CCCC2C1=NCCN1` (stereo not given), the cell viability in experiment [1] was determined as 1.02 ± 0.014; in experiment [2], 1.125 ± 0.0071; in experiment [3] it was 1.07 ± 0.05. In addition, the “TCF/Wnt firefly luciferase reporter signal” value in experiment [4] turned out to be 1.08 ± 0.19; in experiment [5] it was 0.985 ± 0.0014.
